Measured values published in PubChem BioAssay (NCI).
The panel holds about 79,000 compounds, 15% with a hit somewhere; the sample as a whole holds those more often. Values without a mark were called inactive. Active and inactive are the calls of the source. Cut-off read from the data, not from the text of the source: active = growth inhibition above about 70%; inactive = the rest.

What was measured:
[1] = NCI Yeast Anticancer Drug Screen. Data for the rad50 strain (AID 155);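 note: 0% = growth of vehicle-only cultures of the same strain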; settings: S. cerevisiae rad50 strain growth inhibition, stronger effect = higher value
Procedure, shortened: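 Compounds were tested on a yeast strain with an engineered DNA damage repair alteration; the reported value is growth inhibition normalised to vehicle treatment.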

[2] = NCI Yeast Anticancer Drug Screen. Data for the mec2-1 strain (AID 157); settings: S. cerevisiae mec2-1 strain, stronger effect = higher value
Procedure, shortened: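 Compounds were applied to mec2-1 yeast cells. Their growth was then compared with that of vehicle-treated cultures to give growth inhibition.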

[3] = NCI Yeast Anticancer Drug Screen. Data for the sgs1 mgt1 strain (AID 161);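 note: 0% = growth of cultures given vehicle only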; settings: S. cerevisiae sgs1 mgt1 strain, stronger effect = higher value
Procedure, shortened: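 Growth of a repair-deficient yeast mutant was monitored after compound treatment and expressed as inhibition relative to vehicle-treated cultures.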

[4] = NCI Yeast Anticancer Drug Screen. Data for the cln2 rad14 strain (AID 165);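 note: 0% = growth equal to vehicle treated cultures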; settings: S. cerevisiae cln2 rad14 strain, stronger effect = higher value
Procedure, shortened: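 Strain: cln2 rad14 yeast, altered in cell cycle control and DNA damage repair. Read-out: growth inhibition vs vehicle.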

[5] = NCI Yeast Anticancer Drug Screen. Data for the bub3 strain (AID 167); settings: S. cerevisiae bub3 mutant strain, stronger effect = higher value
Procedure, shortened: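 Growth of a checkpoint-deficient yeast mutant is measured after compound exposure. Values represent inhibition relative to vehicle.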

[6] = NCI Yeast Anticancer Drug Screen. Data for the mlh1 rad18 strain (AID 175); settings: S. cerevisiae mlh1 rad18 strain growth inhibition, stronger effect = higher value
Procedure, shortened: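 A repair-deficient yeast strain is exposed to test compound, and growth is scored relative to vehicle-treated controls.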

[7] = at 5.0 µM (retest, dose inferred, filed as 0.5)
[8] = at 50.0 µM (retest, dose inferred, filed as 5.0)

SMILES | growth inhibition [1, 7] | growth inhibition [1, 8] | growth inhibition ([1]; at 50.0 µM) | growth inhibition [2, 7] | growth inhibition [2, 8] | growth inhibition ([2]; at 50.0 µM) | growth inhibition [3, 7] | growth inhibition [3, 8] | growth inhibition ([3]; at 50.0 µM) | growth inhibition [4, 7] | growth inhibition [4, 8] | growth inhibition ([4]; at 50.0 µM) | growth inhibition [5, 7] | growth inhibition [5, 8] | growth inhibition ([5]; at 50.0 µM) | growth inhibition [6, 7] | growth inhibition [6, 8] | growth inhibition ([6]; at 50.0 µM)
O=c1[nH]c2c([N+](=O)[O-])cc(Cl)cc2nc1/C=C(\O)c1ccc(Cl)cc1 | -16% | 91% (active) | 96.8% (active) | 20% | 87% (active) | 95.3% (active) | -3% | 78% (active) | 95.3% (active) | -27% | 83% (active) | 65% | 17% | 87% (active) | 89.8% (active) | 13% | 95% (active) | 97.2% (active)
COC(=O)/C(C#N)=C1\NC(=O)CC(c2ccccc2)C1C#N (configuration not stated) | 12% | 20% | -25.2% | 9% | 16% | -27.1% | 21% | 20% | 9.25% | 5% | 19% | -1.3% | 10% | 13% | -0.9% | 23% | 18% | -16.7%
CC(CC(C#CCN(C)C)N(C)C)CC(C)(C)C (configuration not stated) | 22% | -9% | -5.3% | 1% | -10% | 15.6% | 3% | 5% | 13.3% | 1% | 24% | -7.5% | 7% | 14% | 41.1% | 6% | -5% | 38.6%
CCOC(=O)/C(=C/c1ccccc1Br)P(=O)(OCC)OCC | 7% | 39% | 71.2% (active) | -6% | 60% | 35.8% | -12% | 38% | 41.9% | 18% | 53% | 33.5% | -2% | 85% (active) | 61.3% | -18% | 74% (active) | 30%
CCSc1c2ccccc2nc2c(OC)ccc(OC)c12 | 3% | 70% (active) | 88.7% (active) | -3% | 23% | 35.4% | -7% | 30% | 63.1% | -7% | -7% | 48.7% | -7% | 20% | 39.4% | -3% | 54% | 90.3% (active)
COC(=O)C1(C)CCCC2(C)C3CCC4CC3(C=C4CO)CCC12 (configuration not stated) | 32% | 96% (active) | 53% | 24% | 98% (active) | 43.1% | 35% | 99% (active) | 86.5% (active) | 36% | 91% (active) | 73.5% (active) | 24% | 98% (active) | 80.7% (active) | 41% | 98% (active) | 50.4%
S=C(SSSSC(=S)N1CCCCC1)N1CCCCC1 | 45% | 92% (active) | 66.8% | 39% | 95% (active) | 19.9% | 39% | 96% (active) | 43.1% | 39% | 94% (active) | 9.35% | 40% | 95% (active) | 73.5% (active) | 57% | 93% (active) | 81% (active)
C=CCOC(=O)N(C(=O)OCC=C)C(Cc1ccc(O)cc1)C(=O)NNc1ccccc1 (configuration not stated) | 17% | 65% | 53.4% | 2% | 33% | 44.5% | 11% | 51% | 69.7% | 5% | 56% | 39% | 16% | 90% (active) | 70% | 20% | 62% | 84.3% (active)
COc1cc(C)c2sc3ccccc3c(=O)c2c1NCCCN(C)C | 1% | 51% | 72.3% (active) | -4% | -6% | 37% | -2% | 58% | 70.3% (active) | -4% | 51% | 14.6% | 0% | 53% | 27.1% | -3% | 54% | 95.3% (active)
COC(=O)C1=C(C(=O)OC)C2C(C)=CC(C)=CN2C(C(=O)OC)=C1C(=O)OC (configuration not stated) | -1% | -7% | 11.2% | 0% | 2% | 5.8% | -10% | 4% | 2.3% | -2% | -5% | 74.3% (active) | 2% | -3% | -6.7% | -4% | -4% | 25.4%
Cn1c(=O)c2c(nc(CCCCCCCc3nc4c(c(=O)n(C)c(=O)n4C)n3C)n2C)n(C)c1=O | 4% | 5% | 48.9% | 1% | 18% | 23.3% | 2% | 10% | 42% | 2% | 10% | 60.2% | 7% | 4% | 16.7% | -2% | 9% | 35.8%
CCCCN(CCCC)CC(=O)c1ccc2cc(Cl)c3ccccc3c2c1 | 20% | 91% (active) | 95.3% (active) | 23% | 93% (active) | 95.5% (active) | 56% | 90% (active) | 95.8% (active) | 7% | 90% (active) | 92.7% (active) | 18% | 91% (active) | 95.3% (active) | 31% | 84% (active) | 94.7% (active)
Cc1cc2c(cc1C)C(=O)OC2=O | 1% | 14% | 72% (active) | -1% | -1% | 45.5% | 2% | 1% | 36.3% | 1% | -1% | 31.6% | -3% | 5% | 83.5% (active) | -2% | 5% | 41.5%
CCSC(=Nc1nc2ccc(NC(C)=O)cc2s1)SCC | 5% | 96% (active) | 97.2% (active) | -3% | 97% (active) | 98% (active) | -1% | 97% (active) | 98.5% (active) | -3% | 83% (active) | 96.5% (active) | -2% | 94% (active) | 96% (active) | -2% | 96% (active) | 97.5% (active)
Cc1ccc(NC(=S)SCc2ccc(Cl)cc2)cc1C | 12% | 94% (active) | 94.9% (active) | -5% | 60% | 98.2% (active) | 1% | 94% (active) | 98% (active) | -4% | 34% | 86.8% (active) | 18% | 68% | 97.5% (active) | 1% | 82% (active) | 98.6% (active)
CCN(CC)CC(O)c1ccc2cc(Cl)c3ccccc3c2c1 (configuration not stated) | 15% | 99% (active) | 99.5% (active) | 4% | 99% (active) | 99.5% (active) | 25% | 99% (active) | 99.6% (active) | 8% | 99% (active) | 99.3% (active) | 16% | 98% (active) | 99.5% (active) | 29% | 99% (active) | 99.6% (active)
C/C(=N\NC(=S)N(C)C)c1cccc(C)n1 | 76% (active) | 98% (active) | 99.2% (active) | 84% (active) | 99% (active) | 99.3% (active) | 84% (active) | 99% (active) | 99.2% (active) | 89% (active) | 99% (active) | 99% (active) | 70% (active) | 98% (active) | 99.3% (active) | 95% (active) | 98% (active) | 99.3% (active)
O=C(O)C(c1ccccc1)c1ccc(-c2ccccc2)cc1 (configuration not stated) | 3% | 82% (active) | 96.7% (active) | -2% | 64% | 96% (active) | 5% | 80% (active) | 97.8% (active) | -7% | 80% (active) | 97% (active) | 1% | 49% | 79% (active) | 0% | 80% (active) | 91.2% (active)
Cc1ccccc1Sc1ccccc1[N+](=O)[O-] | 2% | 35% | 12.9% | 1% | 5% | 12.8% | 0% | 27% | 26.1% | 5% | 7% | 11.1% | -1% | 8% | 20.6% | 2% | 39% | 74.5% (active)
